# Laboratory results: the supplement of paper PMC12494721
# Where a name gives a salt, the structure may show the parent alone.
# What was measured:
# Settings in all cases: incubation time: 27 h, anaerobic, 37 °C;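 for the amine columns active = adjusted P below 0.05 in both replicates with a change the same way and a mean fold change under 0.8 or over 1.25; inactive = the rest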
# [1] = system: Clostridium sporogenes DSM 1664; test: growth (OD595) fold change vs plate DMSO controls (fold change (ratio)); higher = more growth
# Outline: (§1)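 Shaken 96-well cultures in mGAM, grown anaerobically for 27 h at 37 °C, were read at 595 nm. OD came from blank-subtracted readings, corrected for background with 20 µM compound solutions in water and scaled by a calibration factor of 5. Growth is the fold change versus the plate's median DMSO control. Values average 2 biological replicates, and any fold change above 1.5 is NA.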
# Escherichia coli IAI1 [2] = test: as above
# Outline: as §1
# [3] = system: Klebsiella aerogenes DSM 30053; test: as above
# Outline: as §1
# [4] = system: Ruminococcus gnavus DSM 108212; test: as above
# Outline: as §1
# [5] = system: Klebsiella aerogenes DSM 30053; test: fold change of Histamine concentration vs plate DMSO controls (fold change (ratio)); higher = more amine produced, active = hit call of the paper (significant change in both replicates, either direction)
# Outline: (§2)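 Anaerobic mGAM cultures of four gut bacterial strains were grown at 37 °C for 27 h in 80 µL wells, starting at OD 0.1 before 1:1 dilution. Compounds were at 20 µM final (sweeteners 50 µM). Whole cultures were extracted with cold acetonitrile/methanol containing 0.1% formic acid and centrifuged. Amines were quantified by LC–triple-quadrupole MS (dynamic MRM) against external calibration curves and drift-corrected within batch. Each value is the fold change versus plate DMSO controls, averaged over 2 biological replicates.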
# [6] = system: Clostridium sporogenes DSM 1664; test: fold change of Tryptamine concentration vs plate DMSO controls (fold change (ratio)); higher = more amine produced, active = hit call of the paper (significant change in both replicates, either direction)
# Outline: as §2
# [7] = system: Ruminococcus gnavus DSM 108212; test: as above
# Outline: as §2
# Escherichia coli IAI1 [8] = test: fold change of Putrescine concentration vs plate DMSO controls (fold change (ratio)); higher = more amine produced, active = hit call of the paper (significant change in both replicates, either direction)
# Outline: as §2
# [9] = system: Klebsiella aerogenes DSM 30053; test: as above
# Outline: as §2
# Escherichia coli IAI1 [10] = test: fold change of Cadaverine concentration vs plate DMSO controls (fold change (ratio)); higher = more amine produced, active = hit call of the paper (significant change in both replicates, either direction)
# Outline: as §2
# [11] = system: Klebsiella aerogenes DSM 30053; test: as above
# Outline: as §2
# [12] = system: Ruminococcus gnavus DSM 108212; test: fold change of 2-Phenylethylamine concentration vs plate DMSO controls (fold change (ratio)); higher = more amine produced, active = hit call of the paper (significant change in both replicates, either direction)
# Outline: as §2
SMILES,growth [1],growth (Escherichia coli IAI1 [2]),growth [3],growth [4],fold change of Histamine concentration [5],fold change of Tryptamine concentration [6],fold change of Tryptamine concentration [7],fold change of Putrescine concentration (Escherichia coli IAI1 [8]),fold change of Putrescine concentration [9],fold change of Cadaverine concentration (Escherichia coli IAI1 [10]),fold change of Cadaverine concentration [11],fold change of 2-Phenylethylamine concentration [12]
CC1=C(C(=O)O)N2C(=O)[C@@H](NC(=O)[C@H](N)c3ccccc3)[C@H]2SC1 [Cephalexin monohydrate] (20 µM),0.958,0.985,0.98,0.987,1.03 (inactive),1.17 (inactive),1.1 (inactive),0.911 (inactive),0.934 (inactive),0.879 (inactive),1.01 (inactive),1.15 (inactive)
O=C(N/N=C/c1ccc([N+](=O)[O-])o1)c1ccc(O)cc1 [Nifuroxazide] (20 µM),1.11,1.03,0.907,1.2,1.01 (inactive),0.998 (inactive),0.89 (inactive),0.759 (active),0.954 (inactive),1.58 (active),1.02 (inactive),0.626 (active)
Cc1cc(-c2ccccc2)nnc1NCCN1CCOCC1 [Minaprine dihydrochloride] (20 µM),1.21,0.985,0.972,1.16,0.939 (inactive),1.01 (inactive),0.991 (inactive),0.963 (inactive),0.998 (inactive),1.01 (inactive),1 (inactive),0.955 (inactive)
CCCc1nc2c(C)cc(-c3nc4ccccc4n3C)cc2n1Cc1ccc(-c2ccccc2C(=O)O)cc1 [Telmisartan] (20 µM),0.962,0.99,1.02,0.953,1.02 (inactive),0.911 (inactive),0.966 (inactive),1.04 (inactive),1.01 (inactive),1.05 (inactive),0.996 (inactive),1.01 (inactive)
c1ccc(-c2ccc(C(c3ccccc3)n3ccnc3)cc2)cc1 (stereo not drawn) [Bifonazole] (20 µM),1.27,1.08,1.02,0.817,0.99 (inactive),0.923 (inactive),0.82 (inactive),1.04 (inactive),1.01 (inactive),0.981 (inactive),1 (inactive),0.927 (inactive)
CO[C@H]1C[C@H](O[C@H]2[C@H](C)[C@@H](O[C@@H]3O[C@H](C)C[C@H](N(C)C)[C@H]3OC(C)=O)[C@@H](C)C[C@@]3(CO3)C(=O)[C@H](C)[C@@H](OC(C)=O)[C@@H](C)[C@@H](C)OC(=O)[C@@H]2C)O[C@@H](C)[C@@H]1OC(C)=O [Troleandomycin] (20 µM),0.0017,0.966,1.03,0.456,0.976 (inactive),0.0831 (active),0.676 (active),1.01 (inactive),0.987 (inactive),1 (inactive),1.01 (inactive),0.769 (active)
CCN1CCC[C@H]1CNC(=O)c1c(OC)ccc(Br)c1OC [Remoxipride hydrochloride] (20 µM),1.09,1.03,0.988,1.01,1.04 (inactive),0.946 (inactive),0.945 (inactive),0.998 (inactive),1.02 (inactive),1.03 (inactive),0.989 (inactive),0.92 (inactive)
CCOc1ccccc1C(N)=O [Ethenzamide] (20 µM),1.07,1,1.01,0.956,1.02 (inactive),1.1 (inactive),1.01 (inactive),0.983 (inactive),0.985 (inactive),0.986 (inactive),0.978 (inactive),1.03 (inactive)
CCOC(=O)[N-]c1c[n+](N2CCOCC2)no1 [Molsidomine] (20 µM),0.839,1.04,0.98,0.196,1.03 (inactive),1.19 (inactive),0.153 (active),0.994 (inactive),1.02 (inactive),0.951 (inactive),1 (inactive),0.14 (active)
COc1ccccc1OCC(O)COC(N)=O (stereo not drawn) [Methocarbamol] (20 µM),1.03,1,1.03,1.12,1.06 (inactive),1.02 (inactive),0.963 (inactive),0.998 (inactive),1.01 (inactive),0.986 (inactive),0.987 (inactive),0.95 (inactive)
Clc1cccc(Cl)c1NC1=NCCN1 [Clonidine hydrochloride] (20 µM),0.856,0.984,0.989,0.99,1.04 (inactive),0.953 (inactive),1.09 (inactive),0.995 (inactive),1.01 (inactive),0.996 (inactive),0.992 (inactive),1.08 (inactive)
NCCCC[C@H](N[C@@H](CCc1ccccc1)C(=O)O)C(=O)N1CCC[C@H]1C(=O)O [Lisinopril] (20 µM),1.04,1.03,1.14,0.922,0.911 (inactive),0.958 (inactive),0.981 (inactive),0.998 (inactive),0.988 (inactive),1.04 (inactive),1.02 (inactive),0.943 (inactive)
CNC(=C[N+](=O)[O-])NCCSCc1csc(CN(C)C)n1 [Nizatidine] (20 µM),1.13,1.02,1.01,1.09,1.04 (inactive),0.99 (inactive),0.971 (inactive),0.988 (inactive),1.03 (inactive),0.984 (inactive),1 (inactive),0.954 (inactive)
COc1cc(NS(=O)(=O)c2ccc(N)cc2)ncn1 [Sulfamonomethoxine] (20 µM),1.06,0.996,0.978,1.09,1.11 (inactive),0.982 (inactive),0.944 (inactive),0.911 (inactive),1.02 (inactive),1.03 (inactive),0.991 (inactive),0.915 (inactive)
CCOC(=O)O[C@]1(C(=O)COC(=O)CC)CC[C@H]2[C@@H]3CCC4=CC(=O)C=C[C@]4(C)[C@H]3[C@@H](O)C[C@@]21C [Prednicarbate] (20 µM),1.04,1.09,1.01,0.865,1.02 (inactive),0.97 (inactive),1.2 (inactive),0.941 (inactive),1.03 (inactive),1.01 (inactive),1.12 (inactive),1.41 (inactive)
NS(=O)(=O)c1cc2c(cc1Cl)N=CNS2(=O)=O [Chlorothiazide] (20 µM),1.05,1.06,1.03,0.966,1.05 (inactive),0.97 (inactive),0.998 (inactive),1.05 (inactive),1.03 (inactive),0.97 (inactive),1.01 (inactive),1.01 (inactive)
C=CCOC(Cn1ccnc1)c1ccc(Cl)cc1Cl (stereo not drawn) (20 µM),1.09,0.991,1.02,0.883,0.976 (inactive),1.08 (inactive),1 (inactive),0.942 (inactive),0.941 (inactive),0.909 (inactive),1.06 (inactive),1.07 (inactive)
CC(=O)[C@H]1CC[C@H]2[C@@H]3CCC4=CC(=O)CC[C@]4(C)[C@H]3CC[C@]12C [Progesterone] (20 µM),1.08,1.02,1.05,0.651,0.893 (inactive),1.04 (inactive),0.981 (inactive),1.07 (inactive),0.961 (inactive),1.03 (inactive),1.02 (inactive),0.95 (inactive)
COc1cc(NC(C)CCCN)c2ncccc2c1 (stereo not drawn) [Primaquine diphosphate] (20 µM),1.08,1.02,1.07,0.905,0.851 (inactive),1.03 (inactive),1.07 (inactive),1.03 (inactive),0.943 (inactive),1 (inactive),1.02 (inactive),1.09 (inactive)
C[C@@H]1C[C@H]2[C@@H]3CCC4=CC(=O)C=C[C@]4(C)[C@@]3(Cl)[C@@H](O)C[C@]2(C)[C@@]1(OC(=O)c1ccco1)C(=O)CCl [Mometasone furoate] (20 µM),1.08,0.984,1.14,1.04,0.923 (inactive),0.991 (inactive),0.889 (inactive),1.02 (inactive),1 (inactive),1.03 (inactive),1.03 (inactive),0.898 (inactive)
COc1ccc(C2C(=O)c3ccccc3C2=O)cc1 [Anisindione] (20 µM),0.917,0.951,0.965,1.04,1.03 (inactive),0.976 (inactive),0.994 (inactive),0.953 (inactive),1 (inactive),0.994 (inactive),0.991 (inactive),0.951 (inactive)
CC(=O)Oc1ccc(C(=C2CCCCC2)c2ccc(OC(C)=O)cc2)cc1 [Cyclofenil] (20 µM),0.924,1.04,1.03,0.991,0.983 (inactive),0.873 (inactive),0.953 (inactive),1.05 (inactive),0.997 (inactive),0.997 (inactive),1 (inactive),0.942 (inactive)
Cn1c(=O)c2c(ncn2CCO)n(C)c1=O [Etofylline] (20 µM),0.922,1.01,1.01,1.04,0.983 (inactive),0.964 (inactive),0.853 (inactive),1.01 (inactive),0.997 (inactive),1.03 (inactive),1 (inactive),0.839 (inactive)
O=S(=O)(O)NC1CCCCC1 [Cyclamic acid] (50 µM),1.16,0.998,0.991,0.998,1.01 (inactive),1.03 (inactive),1.01 (inactive),1.03 (inactive),1.01 (inactive),0.989 (inactive),0.991 (inactive),1.02 (inactive)
